Measurements taken from PubChem BioAssay AID1347417 (National Center for Advancing Translational Sciences (NCATS), 2020).
Hit rate of the full screen: of about 120,000 compounds, about 5,300 (4.4%) were called active. Where a call stands in place of a potency, no number is given. Roughly 22% stayed inconclusive and do not appear here. Many of the other results were omitted from the sample, so actives are more common in it than they were. Unmarked numbers belong to inactive results. Calls follow the shape of the dose curve; as a rule, active = well fitted inhibition curve with a large enough effect; inconclusive = small, poorly fitted or top-dose-only effect; inactive = no such curve, though single readings can be large or run the other way.
Potency is read from the fitted curve at half-maximal effect.

Test: qHTS Primary assay for Inhibitors of Plasmodium falciparum Dd2 growth in vitro; also: nearly all actives have a fitted effect of over 65% in size
Details: P. falciparum Dd2 growth, SYBR Green, 72 h; series mostly up to 28.9 µM
Procedure, shortened: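 Readout: SYBR Green fluorescence, 485 nm excitation, 535 nm emission, after ~16 h lysis at 37C. Before that, Dd2-infected red cells (2.5% hematocrit) grew 72 h with compound, 29 uM top final concentration.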
With `CNC(=O)[C@@H]1CN(Cc2cccc(OC)c2)C[C@H]1CO` the Potency was “inactive”.
For `CCC(C(=O)Nc1ccc2c(c1)CN(Cc1cc(F)cc(F)c1)C(=O)CO2)c1ccccc1` (stereo not given), the Potency was 6.31 µM (active).
With `O=C1NCc2ccccc2CC12CCCN(Cc1ccc(F)cc1O)C2` (stereo not given) the Potency was 4.47 µM (active).
With `Cc1ccc(S(=O)(=O)NC2(C(F)(F)F)NC(=O)N(CCc3ccccc3)C2=O)cc1` (stereo not given) the Potency was “inactive”.
In the case of `CS(=O)(=O)Cc1ccc(-c2cccc(OCc3ccccc3F)c2)nc1`, the Potency is reported as “inactive”.
For `Cc1nn2c(c1-c1ccccc1N1CCCC1)N(C(=O)c1ccn(C)n1)CCC2`, the Potency was “inactive”.
For `O=C(NCc1ccco1)[C@@H]1Cc2nc[nH]c2CN1CCCc1ccccc1`, the Potency was 7.94 µM (active).
In the case of `O=C(CCc1ccccc1)NCc1ccc2c(c1)CCN2C(=O)c1ccccc1`, the Potency is reported as “inactive”.
With `CCN1CCCC1CNC(=O)CCC1CCN(Cc2ccc(Cl)o2)CC1` (stereo not given) the Potency was “inactive”.
For `COc1cccc(CN2CCc3nc(SCC(=O)Nc4ccccc4)[nH]c(=O)c3C2)c1`, the Potency was “inactive”.
In the case of `COC(=O)[C@@H]1Cc2c([nH]c3ccccc23)[C@H]2C[C@@H](NCCN3CCOCC3)C[C@@H](c3ccccc3F)N21`, the Potency is reported as “inactive”.
For `O=C(c1ccc2cc[nH]c2n1)N1CCOCC1`, the Potency was “inactive”.
For `Cc1ccccc1CNC(=O)C1CCCN(C(=O)c2ccccc2)CCC(=O)NCC1` (stereo not given), the Potency was “inactive”.
In the case of `CCc1noc(-c2nnn3c2COC(c2ccc(OC)cc2)C3)n1` (stereo not given), the Potency is reported as “inactive”.
For `CN(CC1CCOC1)C(=O)c1ccc(F)cc1F` (stereo not given), the outcome was “inactive [at 5.79 µM]”.
For `CNC(=O)[C@@H]1CN(C(=O)c2ccc3ccccc3n2)C[C@H]1COC`, the Potency was “inactive”.
With `C=CCN(C)C(=O)C[C@@H]1c2nc(NC(=O)c3ccc(C(C)(C)C)cc3)sc2C[C@@H]2[C@](C)(CO)[C@H](O)CC[C@]21C` the Potency was 3.98 µM (active).
With `COc1ccc(C(=O)N2[C@@H]3CC[C@H]2CC(NC(=O)c2ccncc2)C3)cc1OC` (stereo not given in full) the Potency was “inactive”.
In the case of `CCN(CCCNC(=O)c1nnn2cc(-c3ccccc3)[nH]c(=O)c12)c1ccccc1`, the Potency is reported as 8.91 µM (active).
For `Cc1ccc(Nc2nc3ccccc3nc2-n2nc(C)cc2C)c(Cl)c1`, the Potency was “inactive”.
In the case of `O=C(c1nc(-c2cccnc2)c2cnccn12)N1CCN(c2ncccn2)CC1`, the Potency is reported as “inactive”.
With `COc1ccc(N2CCN(C(=O)c3c(C)oc4nc(C)nc(N5CCCC5)c34)CC2)cc1` the Potency was “inactive”.
With `COc1c(F)cccc1CN1CCOc2cc([S+](=O)([O-])N(C)C)ccc2C1` the Potency was “inactive”.
For `O=C(Cc1ccc(F)cc1)N1CCCC(c2nn(-c3ccc(Cl)cc3)c(=O)[nH]2)C1` (stereo not given), the Potency was “inactive”.
With `COc1ccc(NC(=O)Cn2ccn3nc(-c4ccc(F)cc4)c(CO)c3c2=O)c(OC)c1` the Potency was “inactive”.
For `Cc1ccc(NC(=O)Cn2c(-c3ccc(Cl)cc3)nc(C)c(CCO)c2=O)cc1C`, the Potency was “inactive”.
For `COc1ccc(CC(=O)NC[C@@H]2C=C(C)[C@H](Cc3nc4ccncc4[nH]3)C[C@H]2C(C)C)cc1`, the Potency was “inactive”.
In the case of `CCCNc1cc(N2CCC(CCC(=O)Nc3ccc(C)cc3)CC2)ncn1`, the Potency is reported as 12.6 µM (active).
For `COCCOC1CN(C2CCN(C(=O)c3ccc(OC)nc3)CC2)C12CCCCC2` (stereo not given), the Potency was “inactive”.
For `CCCNC(=O)[C@@H]1Cc2cn(Cc3cc(C)on3)c3cccc(c23)[C@H](CC(C)C)N1`, the Potency was “inactive”.
In the case of `COCCOC1CN(C2CCN(C(=O)C3CCOCC3)CC2)C12CCCCC2` (stereo not given), the Potency is reported as “inactive”.
In the case of `O=C(Cn1ccn2nc(-c3ccc(F)cc3)c(CO)c2c1=O)NCCC1=CCCCC1`, the Potency is reported as “inactive”.
With `CCOC(=O)c1c(C)[nH]c(C)c1S(=O)(=O)N(C)CC(=O)N1CCN(c2ccccc2)CC1` the Potency was “inactive”.
For `CCn1cc(CN2CC[C@H]3C(=O)NCCCCCCN(Cc4ccncc4)[C@@H]3C2)c(C)n1`, the Potency was “inactive”.
In the case of `Cc1ccc(-c2cn3c(n2)sc2cc(C(=O)NCCCc4ccccc4)ccc23)cc1`, the Potency is reported as “inactive”.
In the case of `CCOc1ccc(OCC)c(Nc2nc3ccccc3n3nnnc23)c1`, the Potency is reported as “inactive”.
For `Cc1ccc(CN2C(=O)[C@@H]3C[C@@H](O)CN3C3(CN(Cc4ccncc4)C3)C2=O)o1`, the Potency was “inactive”.
For `CCOc1cccc2cc(-c3cn4c(n3)sc3cc(C)ccc34)c(=O)oc12`, the Potency was “inactive”.
With `Cc1cccc(N2CCN(C(=O)c3cc4n(n3)CC(c3ccc(Cl)cc3)OC4)CC2)c1` (stereo not given) the Potency was “inactive”.
In the case of `Cc1ccc(CN2CCCOCCNC(=O)CC2)o1`, the Potency is reported as “inactive”.
For `NS(=O)(=O)c1ccc2nc(NC(=O)COc3ccccc3)sc2c1`, the Potency was “inactive”.
With `O=C(CCc1ccccc1)Nc1ccc([C@@H](O)[C@H]2COCC(=O)N2Cc2ccccc2F)cc1` the Potency was 11.2 µM (active).
In the case of `O=C(NCC1(COc2ccc(C(F)(F)F)cn2)C[C@@H](O)[C@@H](O)C1)c1ccc(F)cc1` (stereo not given in full), the Potency is reported as “inactive”.
In the case of `O=C(CSc1nccn1C1CCCC1)Nc1cc(C(F)(F)F)ccc1Cl`, the Potency is reported as 11.2 µM (active).
In the case of `Cn1c(=O)n(C)c2cc(NS(=O)(=O)c3ccc(F)cc3)ccc21`, the Potency is reported as “inactive”.
For `Cc1ccc(C(=O)Nc2ccc(C(O)[C@H]3COCC(=O)N3Cc3ccccc3F)cc2)cc1` (stereo not given in full), the Potency was “inactive”.
In the case of `CC(C)c1noc(-c2cn(C3CCN(C(=O)COc4ccc(F)cc4)CC3)nn2)n1`, the Potency is reported as 10 µM (active).
In the case of `Oc1ccc(-c2nc(C3CC3)nc3c2CCN(Cc2cccc(F)c2)CC3)cc1`, the Potency is reported as “inactive”.
For `Cc1c(CNC(=O)c2ccc3c(c2)[nH]c(=O)n3C2CCC(O)CC2)cnn1C` (stereo not given), the Potency was “inactive”.
In the case of `Cc1ccc2c(c1)N1C(=O)OC[C@@H]1CCN(C(=O)Nc1ccccc1)C2`, the Potency is reported as “inactive”.
For `c1ccc(CN2CCNc3cc(NCc4cccnc4)ncc3C2)cc1`, the Potency was “inactive”.
In the case of `CNC(=O)[C@@H]1CN(C(=O)C2CC=CCC2)C[C@H]1c1nc(C)no1` (stereo not given in full), the Potency is reported as “inactive”.
With `O=C1OCC2(CCN(Cc3ccc(F)c(Cl)c3)C2)N1Cc1ccccn1` (stereo not given) the Potency was “inactive”.
For `O=C1OC[C@@H]2CCN(Cc3ccccc3)Cc3ccccc3N12`, the Potency was “inactive”.
In the case of `Cc1ccc(NC(=O)N2CCC(OC3CCN(S(C)(=O)=O)CC3)CC2)cc1F`, the Potency is reported as 0.447 µM (active).
In the case of `COc1ccccc1CN1CC[C@H](CNC(C)=O)[C@H](N(C)C)C1`, the Potency is reported as “inactive”.
With `COc1ccc(S(=O)(=O)c2c(Nc3ccc(C)cc3)sc(C(=O)c3ccc(C)cc3)c2N)cc1` the Potency was 10 µM (active).
With `CCC(CC)C(=O)NC[C@H]1O[C@H](Cc2cc(-c3ccc(F)cc3)on2)CC[C@@H]1O` the Potency was “inactive”.
With `Cc1cc(F)ccc1NC(=O)CCC1CCCN(C(=O)c2ccc(Cl)s2)C1` (stereo not given) the Potency was “inactive”.
With `O=C(NCc1cc(F)cc(F)c1)c1noc(-c2ccc3c(c2)OCO3)n1` the Potency was “inactive”.
In the case of `Cc1cccc(NC(c2cccc(F)c2)c2ccc3ccc(C)nc3c2O)n1` (stereo not given), the Potency is reported as 6.31 µM (active).
For `COC(=O)c1ccc(NC(=O)CCc2c(C)nc3c(c(C)nn3-c3ccc(C)cc3)c2C)cc1`, the Potency was 6.31 µM (active).
For `CCN1CC2(CCN(C(=O)c3cc4c(cc3OC)CCC4)CC2)OC1=O`, the Potency was “inactive”.
For `O=C(c1ccccc1-n1cccn1)N1CCc2c(nc[nH]c2=O)C1`, the Potency was “inactive”.
With `O=C1OC[C@@H]2CCN(Cc3ccncc3)Cc3ccc(F)cc3N12` the Potency was “inactive”.
In the case of `COCCNC(=O)CC[C@]12CC[C@](C)(O)C[C@H]1C(C)(C)C[C@@H]2NC(=O)c1ccc(C(F)(F)F)cc1`, the Potency is reported as “inactive”.
In the case of `O=C(c1ccc(F)cc1)N1CCCC(c2nn(-c3cccc(Cl)c3)c(=O)[nH]2)C1` (stereo not given), the Potency is reported as “inactive”.
With `O=C(NCc1ccc(F)cc1)N1CCCC(Cc2noc(-c3ccncc3)n2)C1` (stereo not given) the Potency was “inactive”.
With `Cc1ccc(NC2=C(c3ccc(C(F)(F)F)cc3)C(=O)c3ccccc32)cc1F` the Potency was 0.178 µM (active).
With `O=C(COc1ccccc1)N[C@H]1[C@H](O)[C@H](O)C[C@@H]1c1ccc(C(F)(F)F)cc1` the Potency was “inactive”.
With `COCCNC(=O)c1ccc(OC2CCN(C/C=C/c3ccco3)CC2)c(Cl)c1` the Potency was “inactive”.
In the case of `CC(C)Oc1cccc(-c2n[nH]c3c2CC(=O)N(Cc2ccccc2)C3)c1`, the Potency is reported as “inactive”.
In the case of `Cc1nn2c(c1-c1ccnn1C(C)C)N(C(=O)c1ccc(Oc3ccccc3)cc1)CCC2`, the Potency is reported as “inactive”.
With `Cc1cccc(C)c1-n1ncc(C(=O)NCCCN2CCCCC2)c1C1CCN(C(=O)OC(C)(C)C)CC1` the Potency was 8.91 µM (active).
With `CCOc1cc(=O)n2c(c1C(=O)Nc1cc(Cl)ccc1F)CCCC2` the Potency was “inactive”.
In the case of `O=C(Nc1ccc([C@@H](O)[C@H]2COCC(=O)N2CCCc2ccccc2)cc1)C1CC1`, the Potency is reported as “inactive”.
With `Cc1ccc2c(c1)N(CC(=O)NCCCN1CCCCC1)C(=O)c1cccnc1O2` the Potency was “inactive”.
`COc1ncccc1Nc1ncc(-c2ccccc2)c2c1OCC2` gave an activity, negative = inhibition of -0.012% [at 44.1 µM].
In the case of `COc1ccc(-n2c(=O)c3ccccc3n(Cc3ccccc3Cl)c2=O)cc1`, the Potency is reported as “inactive”.
With `CCOc1ccc(CCNc2nc(-c3ccccc3)no2)cc1` the Potency was “inactive”.
In the case of `COCCN1C(=O)CC[C@]2(C(=O)NCc3cccs3)CCCC[C@@H]12`, the Potency is reported as “inactive”.
For `CCNc1ncc(CN2CCN(c3cccc(C(F)(F)F)c3)CC2)cn1`, the Potency was 11.2 µM (active).
For `Cc1ccc(-c2nc(C(=O)N3CCN(c4ccccn4)CC3)no2)cc1`, the Potency was “inactive”.
With `O=C(NCc1ccccc1)c1cnc2n1CCN(Cc1c[nH]c3ccccc13)CC2` the Potency was “inactive”.
With `O=C(c1cccc(-n2cnnc2)c1)N(Cc1ccsc1)CC1CCCO1` (stereo not given) the Potency was “inactive”.
For `CC(=O)Nc1ccc2nc(SCCOc3cc(C)cc(C)c3)sc2c1`, the Potency was “inactive”.
In the case of `CC(=O)N1CCCC(c2nn(-c3ccccc3)c(=O)[nH]2)C1` (stereo not given), the Potency is reported as “inactive”.
For `COc1ccccc1Nc1cc(C(=O)NCCCN(C)C2CCCCC2)c2ccccc2n1`, the Potency was 10 µM (active).
With `Cc1oc2ncnc(N3CCCCC3)c2c1C(=O)N1CCN(c2cccc(Cl)c2)CC1` the Potency was “inactive”.
For `Cc1cccc(Nc2nc(C)nc(N)c2S(=O)(=O)c2ccccc2)c1`, the Potency was “inactive”.
In the case of `COc1ccc(NC(=O)CSc2nccn2C2CCCC2)cc1OC`, the Potency is reported as “inactive”.
In the case of `O=C1CC(c2ccccc2)N(C(=O)CNC(=O)c2cnccn2)CCCCCCN1` (stereo not given), the Potency is reported as “inactive”.
In the case of `COCc1cc(C[C@@H]2CC[C@H](O)[C@@H](CN(C)C)O2)no1`, the Potency is reported as “inactive”.
In the case of `CC(C)(Oc1nn(CCOc2ccccc2)c2ccccc12)C(=O)NCCCn1ccnc1`, the Potency is reported as “inactive”.
With `COc1ccc2c(c1)c(=O)c(C(=O)c1ccccc1)cn2CC(=O)Nc1ccc2c(c1)OCCO2` the Potency was “inactive”.
